Assay outcomes as filed in PubChem BioAssay.
In the library only some 19% were active in any assay of this set; here they are far more common.
HT1080 IDH1KD tx – toxicity to HT-1080 IDH1 knockdown cells (counter line) | 360,000 compounds, 2% hits | Potency, µM (top dose mostly 46.1 µM), for inactives: at the top dose activity, negative = toxicity, usual class: cytotoxic | HT-1080 IDH1 knockdown viability, ATP luminescence, 48 h | AID 686971;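 note: potency is the fitted concentration of half-maximal effect; 0% = DMSO wells and -100% = cell-free medium wells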
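Viability of IDH1-knockdown HT-1080 fibrosarcoma cells was assessed by CellTiter-Glo after 48 h at 37 °C with titrated compound; concentration-effect curves were classified by fit quality and response size.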
DT40 TDP1 CPT – DT40-hTDP1 cell growth loss with CPT | 420,000 compounds, 12% hits | Potency, µM (top dose mostly 46.2 µM), without a hit: at the highest dose activity change, negative = growth inhibition, hits mostly inhibitors | chicken DT40 Tdp1-/-;hTDP1 cells + 20 nM CPT, ATP luminescence, 48 h | AID 686979; note: potency is the fitted concentration of half-maximal effect; nearly all actives have a fitted effect of over 55% in size
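Chicken DT40 Tdp1-/- cells stably complemented with human TDP1 were seeded at 400 cells/well in medium containing 20 nM camptothecin, exposed to pin-transferred compounds, and grown at 37 °C for at least 48 hr. Viability was read as ATP luminescence.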
HT1080-NT tox – kills 2HG-producing HT-1080-NT fibrosarcoma cells; HT-1080-NT fibrosarcoma viability, CellTiter-Glo ATP luminescence, 48 h; Potency, µM (top dose mostly 46.1 µM), for inactives: top-dose activity, negative = less viability, usual class: cytotoxic; 360,000 compounds, 1.6% hits; AID 686970;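 note: NT is the 2HG producing partner of a matched IDH1 knockdown line; potency is the fitted concentration of half-maximal effect; 0% = DMSO-treated cells and -100% = media-only wells without cells; nearly all actives have a fitted effect of over 55% in size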
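Read-out is CellTiter-Glo luminescence after 10 minutes at room temperature, following 48 hours' compound treatment of HT-1080-NT cells (750 cells/well, RPMI, 5% FBS, 37 degrees C).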
IL-1B inflam inh – inflammasome signaling inhibition, IL-1 beta readout. THP-1 LPS/ATP IL-1B secretion, AlphaLISA, 16 h; active compounds read low. activity change, % at 57.5 µM. 360,000 compounds, 4.7% hits; in the data active = activity change below about -50%; inconclusive = mostly about -30% to -49%
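Secreted IL-1B measured by AlphaLISA bead assay after 16 h compound exposure of THP-1 cells; compounds (final up to 57.5 uM) added 1 h before LPS (250 ng/mL) and ATP (1.25 mM) stimulation; lower signal means less secretion.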
TDP1 cell noCPT – qHTS for Inhibitors of human tyrosyl-DNA phosphodiesterase 1 (TDP1): qHTS in cells in absence of CPT | AID 686978, 2013 | Potency, µM (series often up to 46.2 µM), without a hit: top-dose activity change, negative = growth inhibition, actives largely listed as inhibitors | DT40 Tdp1-/- hTDP1 cells, no CPT, ATP luminescence, 48 h | 420,000 compounds, 15% hits; note: potency is the fitted concentration of half-maximal effect; nearly all actives have a fitted effect of over 55% in size
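Luminescent ATP content (CellTiter-Glo) served as the growth readout. Knockout chicken DT40 cells expressing human TDP1 were exposed to compounds without camptothecin for a minimum 48 hr at 37 °C.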
ELG1 repair inh – blocks ELG1-dependent DNA repair in HEK293T cells; HEK293T ELG1-luciferase reporter, luminescence, 16 h; DNA damage induced by 5-fluorouridine; Potency, µM (series often up to 46.1 µM), without a hit: at the top dose activity change, negative = inhibition, hits mostly inhibitors; 330,000 compounds, 2.3% hits; AID 504467; note: potency is the fitted concentration of half-maximal effect; nearly all actives have a fitted effect of over 55% in size
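Cells (2,000 per well) received 5-fluorouridine plus test compound or DMSO and were incubated 16 hr at 37 °C, 5% CO2. Luciferase activity was read by luminescence 30 min after ONE-Glo addition; signal suppression marked inhibition of damage-induced ELG1 function.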
Starred values were filed as active, the others as inactive; ? = inconclusive; . = no result given; [ ] = remark or other dose. Unless noted, calls come from the whole dose curve; as a rule, active = well fitted curve in the direction sought with a large enough effect; inconclusive = small, poorly fitted or top-dose-only effect, or another doubt; inactive = no such curve, though single readings can be large; an effect the other way counts as inactive or inconclusive. Unless noted, % is set by controls: 0 for no effect and ±100 for the full control effect.

SMILES	HT1080 IDH1KD tx	DT40 TDP1 CPT	HT1080-NT tox	IL-1B inflam inh	TDP1 cell noCPT	ELG1 repair inh
C=CCNC(=O)N1CCCC(C(=O)c2cccc(OC(C)C)c2)C1 (centres undefined)	-6%	?	2%	17	?	?
C/C(=N\NC(=O)C(C)Sc1ccccc1)C(C)(C)C (centres undefined)	2%	-6%	-3%	8	-1%	17%
CCCOc1ccc(C(=O)Nc2cc3c(cc2N2CCCCC2)n(C)c(=O)n3C)cc1	.	-4%	.	.	-5%	.
O=C(NC1CCCc2c1cnn2-c1ccccc1F)c1ccccn1 (centres undefined)	-2%	?	-17%	0	?	?
Cc1ccc(N/N=C(\C#N)C(=N)N2CCCCCC2)cc1	-10%	-29%	-22%	-10	-30%	?
O=C(NCCN1CCCCC1)c1ccc(Oc2cc(Cl)cc(Cl)c2)o1	26µM*	?	?	.	?	-9%
CC(C)COCc1ccc(O)c2ncccc12	10µM*	0.92µM*	21µM*	127	0.65µM*	21µM*
O=C(NCCN1CCN(c2ccc([N+](=O)[O-])cc2)CC1)NCc1ccccc1	-16%	?	-7%	-16	8.2µM*	?
Cc1cc(S(=O)(=O)N2CCN(Cc3noc(CCC(=O)N4CCCCC4)n3)CC2)ccc1F	.	16µM*	.	.	?	.
O=C1CCC(=O)N1c1ccc(NCCc2cccc(F)c2)c([N+](=O)[O-])c1	-2%	1%	1%	0	1%	13%
CCCOc1cccc(C(=O)NC(=S)Nc2cccc(C(F)(F)F)c2)c1	15%[9.24 µM]	?	?	-57*	?	0%
CCOc1ccc(NS(=O)(=O)c2ccc(C(=O)N3CCCCCC3)cc2)cc1	-22%	15µM*	-11%	-14	18µM*	-10%
Oc1ccccc1N=Nc1nc(-c2ccccc2)c(-c2ccccc2)[nH]1	?	2.6µM*	?	-9	2.9µM*	-7%
CC(C)(C)c1ccc(S(=O)(=O)NC(=O)C2(C)CCN2C(=O)Cc2ccccc2Cl)cc1 (centres undefined)	5%	-13%	13%	7	-2%	.
CC(=O)NC(c1ccc(F)c(F)c1)c1nc(-c2cc3ccccc3o2)cs1 (centres undefined)	1%	-4%	4%	-22	?	.
COc1ccccc1NC(=O)N1CC(=O)Nc2sc3c(c2C1c1ccccc1)CCCC3 (centres undefined)	.	23µM*	.	.	18µM*	.
Cc1ccc2c(c1)N(CC(=O)NCc1ccccc1Br)C(=O)c1cccnc1O2	.	?	.	.	-26%	.
O=C(COc1ccc(Cl)cc1)NNC(=O)c1ccccn1	?	?	-10%	52	?	-13%
C=CCn1c(O)c(N=NC(=S)Nc2ccc(OC)c(Cl)c2)c2ccccc21	?	4.6µM*	-25%	-5	2.6µM*	?
Nc1cc(=O)[nH]c(=S)[nH]1	.	1%	.	.	-14%	.
CN(C)c1ccc(N=c2sc3ccccc3n2C)cc1	-8%	-30%	-20%	-51*	-30%	?
O=[N+]([O-])c1cccc(-c2csc(N/N=C/c3cccc(O)c3)n2)c1	18µM*	?	?	-168*	21µM*	?
CC1(C(=O)Nc2cccc(Oc3ccccc3)c2)CCN1Cc1cccc2c1OCO2 (centres undefined)	?	?	?	-11	?	.
CC(C)[C@H](NC(=O)C1CC(=O)N(c2ccc(F)cc2)C1)C(=O)N1CCCCC1 (some centres undefined)	13%	?	14%	6	?	29%
O=C(CSc1nnc(COc2ccc(Cl)cc2)o1)N(c1ccccc1)C1CCS(=O)(=O)C1 (centres undefined)	-23%	?	-16%	-17	13µM*	.
SMILES	HT1080 IDH1KD tx	DT40 TDP1 CPT	HT1080-NT tox	IL-1B inflam inh	TDP1 cell noCPT	ELG1 repair inh
CC(=O)NC(c1ccco1)c1cc(Cl)c2ccc(Cl)nc2c1O (centres undefined)	.	.	.	.	.	18%
CCN(CC(=O)Nc1ccccc1OC)CC(=O)Nc1c(Cl)ccc(C)c1Cl	5%	?	-1%	14	15µM*	?
COc1ccc2c(CN3CCN(c4ccc(Cl)c(Cl)c4)CC3)cc(=O)oc2c1	8%	21µM*	11%	32	13µM*	.
Cc1coc2cc3oc(=O)c(CCC(=O)N4CCCCC4)c(C)c3cc12	.	13µM*	.	.	21µM*	.
COC(=O)[C@]12CCCCC=C1N(Cc1cccc3ccccc13)C(=O)[C@H](CC(=O)NCCc1ccccc1OC)C2	-30%	?	?	0	?	.
Cc1ccc(COC(=O)CN2C(=O)NC3(CCCCC3C)C2=O)cc1 (centres undefined)	-7%	4%	-5%	-5	-20%	0%
Cc1ccc(-n2c(=O)c3c(cnn3C)n(CC(=O)Nc3c(C)cccc3C)c2=O)cc1	.	-10%	.	.	-10%	.
CCc1ccccc1NC(=O)CCc1c(C)nc2cc(-c3ccccc3)nn2c1C	.	?	.	.	18µM*	.
CCc1cccc(C)c1NC(=O)CN(C)S(=O)(=O)c1cccc2nsnc12	.	?	.	.	-27%	.
CCCCCCN1C[C@H](O)[C@@H](n2cc(C3CC3)nn2)C[C@@H]1c1ccc(OC)cc1	-11%	?	-17%	-13	?	.
CCOc1ccc(C(=O)NCC(=O)OCc2nnc(-c3ccccc3)o2)cc1OCC	10%	-2%	16%[9.24 µM]	13	12%	0%
CC1(C)CC2CC(C)(CN2C(=O)Cc2ccccc2)C1 (centres undefined)	11%	-26%	9%	-5	?	-5%
CCCCOc1ccc(C(=O)N/N=C/c2cn[nH]c2-c2ccc(OC)c(OC)c2)cc1	-17%	?	?	-56*	?	?
O=S(=O)(CCOc1ccccc1)c1nc2ccccc2[nH]1	?	?	?	-26	23µM*	?
COc1ccc(Cc2n[nH]c(=S)n2-c2cc(C)ccc2C)cc1OC	1%	-8%	23%	-20	-6%	.
CCS(=O)(=O)c1ccc(C(=O)Nc2cccc(Cl)c2)c(Cl)c1Cl	-19%	?	-12%	?	21µM*	?
